Data published in PubChem BioAssay.

assay: compound effects on lung adenocarcinoma cell viability – A549, calcein-AM fluorescence, 48 h, basal, profiling panel (AID 1162); details: higher = more signal
Note: test concentration not given here.

Row | SMILES | z-score
1 | CCN1C(=O)[C@H]2[C@@H]3C(=CC[C@H]2C1=O)C(=O)[C@H]1O[C@H]1[C@H]3O | -0.163
2 | C[C@H]1CC[C@@H](C(=O)O)N[C@@H]1c1cccc(N2CCCC2=O)c1 | 0.594
3 | CCOC(=O)CCN1C(=O)[C@H]2[C@H]3[C@H](O)[C@H](O)CC(=NO[C@@H]4O[C@H](CO)[C@@H](O)[C@H](O)[C@H]4O)[C@H]3CC[C@H]2C1=O | 0.484
4 | O=C1C2=CC[C@H]3C(=O)N(Cc4ccccc4)C(=O)[C@H]3[C@H]2[C@H](O)[C@@H]2O[C@H]12 | -0.77
5 | CC(CCC(=O)OC[C@H]1O[C@H](C#Cc2ccccc2)C=C[C@@H]1Oc1ccc(C)cc1)=NO[C@@H](C)c1cc(-c2c(C)cc(C)cc2C)no1 | -0.355
6 | CO[C@@H]1[C@H](O)CO[C@H]1C=Cc1ccccc1 | 0.998
7 | COc1ccc(O[C@H]2C=C[C@@H](c3ccccc3)O[C@@H]2COC(=O)NCc2cccc3ccccc23)cc1 | 0.152
8 | CCOC(=O)CCN1C(=O)[C@H]2[C@@H]3C(=CC[C@H]2C1=O)C(=O)[C@H]1O[C@H]1[C@H]3O | 0.762
9 | COC(=O)[C@H](Cc1ccccc1)NC(=O)[C@@H](C)CO | -0.457
10 | CC(CCC(=O)OC[C@H]1O[C@H](C#Cc2ccccc2)C=C[C@@H]1Oc1ccc(C)cc1)=NO[C@H](C)c1cn([C@@H]2COC[C@H]2O)nn1 | 1.28
11 | COC(=O)[C@H](C)NC(=O)CC=C[C@@H](C)[C@@H]1C=C[C@H](O)[C@@H](CO)O1 | -0.244
12 | COc1ccc(O[C@H]2C=C[C@@H](c3ccccc3)O[C@@H]2CON=C(C)CCN2CCCc3nc(C)c(C)cc32)cc1 | 0.0505
13 | COC(=O)[C@H](CCSC)NC(=O)CC=C[C@@H](C)CO | -0.493
14 | CC(CCN1CCc2nc(-c3ccccc3)c(-c3ccccc3)cc2C1)=NO[C@@H](C)c1cc(-c2c(C)cc(C)cc2C)no1 | -0.826
15 | CCOC(=O)[C@H](CC(C)C)NC(=O)CCC1CC(OC(=O)NCc2ccc3c(c2)OCO3)CC2(CCCC(COC(=O)NCCc3ccc(Cl)cc3)O2)O1 (stereo partly specified) | 0.0432
16 | CN1CCc2nc(-c3ccccc3)c(-c3ccccc3)cc2C1 | -0.244
17 | CC(C)CON=C1C[C@@H](O)[C@@H](O)[C@@H]2[C@@H]3C(=O)N([C@@H](C)c4ccccc4)C(=O)[C@@H]3CC[C@@H]12 | -0.398
18 | CC(CCC(=O)OC[C@H]1O[C@H](C#Cc2ccccc2)C=C[C@@H]1Oc1ccc(C)cc1)=NOC[C@@H](C)[C@H](OCc1ccccc1)C(C)C | -0.284
19 | CC1(C)O[C@H]2OC([C@H](O)CON3C(=O)c4ccccc4C3=O)[C@H](O)[C@H]2O1 (stereo partly specified) | 0.23
20 | C#CCCCON=C1C[C@@H](O)[C@@H](O)[C@@H]2[C@@H]3C(=O)N(CC)C(=O)[C@@H]3CC[C@H]12 | -0.662
21 | CCCC[C@H]1CN2[C@@H](CC[C@@H](C)[C@@H]2c2ccc(Br)cc2)C(=O)O1 | 0.214
22 | C[C@@H]1CC[C@H]2C(=O)O[C@@H](CN=[N+]=[N-])CN2[C@H]1c1ccc(Br)cc1 | -3.8
23 | CCOC(=O)[C@H](CC(C)C)NC(=O)CCC1CC(OC(=O)NCc2ccc3c(c2)OCO3)CC2(CCCC(COC(=O)NCCc3ccccc3OC)O2)O1 (stereo partly specified) | -0.47
24 | CCCNC(=O)OC[C@H]1O[C@H](CCON=C2C[C@@H](O)[C@@H](O)[C@@H]3[C@@H]4C(=O)N(CC)C(=O)[C@@H]4CC[C@@H]23)C=C[C@@H]1Oc1ccc(OC)cc1 | 0.778
25 | COCOc1ccc(Br)cc1C(=O)C=Cc1ccc2c(c1)OCO2 | -0.206

assay: compound effects on differentiated 3T3-L1 adipocyte viability – cell-based, 3T3-L1 adipocytes, calcein-AM fluorescence, 48 h, basal, profiling panel (AID 1163); details: 3T3-L1 adipocytes viability, higher = more signal

Row | SMILES | z-score
26 | CO[C@H]1COC(=O)CCC[C@H](C)[C@H](OC)COC(=O)CC=C[C@@H]1C | -0.14
27 | CCO[C@H](c1cc(OC)cc([N+](=O)[O-])c1OC)[C@H](C)[C@@H](OC)[C@H](C)C=CCC(=O)OC | -0.402
28 | O=C1[C@H]2[C@H]3[C@H](O)[C@H](O)CC(=NOC[C@@H](O)COCc4ccco4)[C@@H]3CC[C@H]2C(=O)N1Cc1ccccc1 | -0.886
29 | COC(=O)CC=C[C@@H](C)[C@@H](C=NOC[C@@H](O)COCc1ccco1)OC | -0.921
30 | C[C@@H](c1ccccc1)N1C(=O)[C@H]2[C@H]3[C@H](O)[C@H](O)CC(=NNC(=O)OCc4ccccc4)[C@@H]3CC[C@H]2C1=O | -0.506
31 | CCOC(=O)[C@H](Cc1ccccc1)NC(=O)CCC1CC(OC(=O)NCc2ccc3c(c2)OCO3)CC2(CCCC(COC(=O)NCCOC)O2)O1 (stereo partly specified) | -0.182
32 | CCOC(=O)CCN1C(=O)[C@H]2[C@H]3[C@H](O)[C@H](O)CC(=NNC(=O)OCc4ccccc4)[C@H]3CC[C@H]2C1=O | 1.33
33 | COc1ccc(O[C@H]2C=C[C@@H](c3ccccc3)O[C@@H]2COC(=O)CCC(C)=NOC[C@@H](O)COCc2ccco2)cc1 | 0.651
34 | CCCCOC(OCCCC)C(O)CSc1ccc2ccccc2c1 (stereo unspecified) | -0.809
35 | CC(C)CON=C1C[C@@H](O)[C@@H](O)[C@@H]2[C@@H]3C(=O)N(Cc4ccc5c(c4)OCO5)C(=O)[C@@H]3CC[C@@H]12 | -0.724
36 | COC(=O)[C@H](C)NC(=O)CCC1CC(OC(=O)NCCc2ccc(F)cc2)CC2(CCCC(COC(=O)NCCc3ccccc3OC)O2)O1 (stereo partly specified) | -0.825
37 | CCN1C(=O)[C@H]2[C@@H]3C(=CC[C@H]2C1=O)C(=O)[C@H]1O[C@H]1[C@H]3O | 0.634
38 | C[C@H]1CC[C@@H](C(=O)O)N[C@@H]1c1cccc(N2CCCC2=O)c1 | -0.115
39 | CCOC(=O)CCN1C(=O)[C@H]2[C@H]3[C@H](O)[C@H](O)CC(=NO[C@@H]4O[C@H](CO)[C@@H](O)[C@H](O)[C@H]4O)[C@H]3CC[C@H]2C1=O | -0.961
40 | O=C1C2=CC[C@H]3C(=O)N(Cc4ccccc4)C(=O)[C@H]3[C@H]2[C@H](O)[C@@H]2O[C@H]12 | -0.238
41 | CC(CCC(=O)OC[C@H]1O[C@H](C#Cc2ccccc2)C=C[C@@H]1Oc1ccc(C)cc1)=NO[C@@H](C)c1cc(-c2c(C)cc(C)cc2C)no1 | 0.777
42 | CO[C@@H]1[C@H](O)CO[C@H]1C=Cc1ccccc1 | 1.12
43 | COc1ccc(O[C@H]2C=C[C@@H](c3ccccc3)O[C@@H]2COC(=O)NCc2cccc3ccccc23)cc1 | 0.0831

Row | SMILES | z-score
44 | CCOC(=O)CCN1C(=O)[C@H]2[C@@H]3C(=CC[C@H]2C1=O)C(=O)[C@H]1O[C@H]1[C@H]3O | 0.453
45 | COC(=O)[C@H](Cc1ccccc1)NC(=O)[C@@H](C)CO | 0.802
46 | CC(CCC(=O)OC[C@H]1O[C@H](C#Cc2ccccc2)C=C[C@@H]1Oc1ccc(C)cc1)=NO[C@H](C)c1cn([C@@H]2COC[C@H]2O)nn1 | 0.0119
47 | COC(=O)[C@H](C)NC(=O)CC=C[C@@H](C)[C@@H]1C=C[C@H](O)[C@@H](CO)O1 | -0.586
48 | COc1ccc(O[C@H]2C=C[C@@H](c3ccccc3)O[C@@H]2CON=C(C)CCN2CCCc3nc(C)c(C)cc32)cc1 | -0.351
49 | COC(=O)[C@H](CCSC)NC(=O)CC=C[C@@H](C)CO | -0.169
50 | CC(CCN1CCc2nc(-c3ccccc3)c(-c3ccccc3)cc2C1)=NO[C@@H](C)c1cc(-c2c(C)cc(C)cc2C)no1 | 0.998
51 | CCOC(=O)[C@H](CC(C)C)NC(=O)CCC1CC(OC(=O)NCc2ccc3c(c2)OCO3)CC2(CCCC(COC(=O)NCCc3ccc(Cl)cc3)O2)O1 (stereo partly specified) | -0.179
52 | CN1CCc2nc(-c3ccccc3)c(-c3ccccc3)cc2C1 | 0.665
53 | CC(C)CON=C1C[C@@H](O)[C@@H](O)[C@@H]2[C@@H]3C(=O)N([C@@H](C)c4ccccc4)C(=O)[C@@H]3CC[C@@H]12 | -0.63
54 | CC(CCC(=O)OC[C@H]1O[C@H](C#Cc2ccccc2)C=C[C@@H]1Oc1ccc(C)cc1)=NOC[C@@H](C)[C@H](OCc1ccccc1)C(C)C | 0.0487
55 | CC1(C)O[C@H]2OC([C@H](O)CON3C(=O)c4ccccc4C3=O)[C@H](O)[C@H]2O1 (stereo partly specified) | 0.0217
56 | C#CCCCON=C1C[C@@H](O)[C@@H](O)[C@@H]2[C@@H]3C(=O)N(CC)C(=O)[C@@H]3CC[C@H]12 | -0.751
57 | CCCC[C@H]1CN2[C@@H](CC[C@@H](C)[C@@H]2c2ccc(Br)cc2)C(=O)O1 | 0.544
58 | C[C@@H]1CC[C@H]2C(=O)O[C@@H](CN=[N+]=[N-])CN2[C@H]1c1ccc(Br)cc1 | 0.254
59 | CCOC(=O)[C@H](CC(C)C)NC(=O)CCC1CC(OC(=O)NCc2ccc3c(c2)OCO3)CC2(CCCC(COC(=O)NCCc3ccccc3OC)O2)O1 (stereo partly specified) | -0.837
60 | CCCNC(=O)OC[C@H]1O[C@H](CCON=C2C[C@@H](O)[C@@H](O)[C@@H]3[C@@H]4C(=O)N(CC)C(=O)[C@@H]4CC[C@@H]23)C=C[C@@H]1Oc1ccc(OC)cc1 | 0.206
61 | COCOc1ccc(Br)cc1C(=O)C=Cc1ccc2c(c1)OCO2 | -0.342
